Shown are actives, neighbours in structure and some others; about 5.9% of the full set was active somewhere.
GALK inhibitor: qHTS Assay for Inhibitors of Human Galactokinase (GALK) | P51570 | Purified GALK, Kinase-Glo residual ATP luminescence | Potency, µM (doses to about 57.5 µM), inactives show top-dose activity change, negative = inhibition, hits mostly inhibitors | 270,000 compounds, 0.007% hits; also: potency is read from the fitted curve at half-maximal effect
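5 nM enzyme, 35 uM ATP, 100 uM galactose, 20 mM HEPES pH8.0, 5 mM MgCl2; 1 h RT; residual ATP by Kinase-Glo Plus luminescence, qHTS format.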
RORg inh: qHTS for inhibitors of ROR gamma transcriptional activity | Potency, µM (top dose mostly 53.6 µM), for inactives: top-dose activity change, negative = inhibition, hits mostly inhibitors | 310,000 compounds, 5.4% hits | Drosophila S2 Gal4-RORgamma UAS-luciferase reporter, 20 h; also: potency is read from the fitted curve at half-maximal effect; nearly all actives have a fitted effect of over 60% in size
Target sequence (P51450 whole entry, looked up, the tested form may be a part): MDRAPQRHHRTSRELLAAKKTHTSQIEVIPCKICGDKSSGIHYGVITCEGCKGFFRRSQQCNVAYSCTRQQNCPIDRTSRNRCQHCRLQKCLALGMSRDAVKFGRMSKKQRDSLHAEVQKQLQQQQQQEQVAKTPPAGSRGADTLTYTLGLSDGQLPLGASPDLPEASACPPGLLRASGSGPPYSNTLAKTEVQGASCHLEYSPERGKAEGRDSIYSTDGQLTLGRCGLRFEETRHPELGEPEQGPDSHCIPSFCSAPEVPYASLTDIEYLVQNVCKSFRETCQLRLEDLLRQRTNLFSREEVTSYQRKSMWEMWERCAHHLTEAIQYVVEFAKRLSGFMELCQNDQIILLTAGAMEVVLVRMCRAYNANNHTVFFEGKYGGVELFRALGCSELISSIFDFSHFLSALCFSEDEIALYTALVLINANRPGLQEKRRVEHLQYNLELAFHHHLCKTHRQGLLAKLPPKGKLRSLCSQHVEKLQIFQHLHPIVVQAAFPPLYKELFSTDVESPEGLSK
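Luciferase reporter read in Schneider cells carrying Gal4-RORγ (mouse) and UAS-Photinus luciferase; cells given compound 1 h before 700 uM copper sulfate induction, then incubated 20 h at ambient temperature.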
FBPA coupling cs: qHTS Assay for Inhibitors of Fructose-1,6-bisphosphate Aldolase from Giardia Lamblia: Coupling assay counterscreen | coupling enzyme system counterscreen, AmpLite Red fluorescence | activity change, negative = inhibition, % at 58.2 µM, hits read low | 290,000 compounds, 0.67% hits | AID 2472, 2010; in the data active = activity change below about -30%
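Activity here indicates interference with the coupling reaction, not aldolase inhibition. Compounds at 57.5 uM final met coupling enzymes for 10 min at RT; substrate and AmpLite Red detection followed, with a 525/598 nm fluorescence read after 20 min.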
rTrxR1 inhibitor: qHTS Assay for Inhibitors of Mammalian Selenoprotein Thioredoxin Reductase 1 (TrxR1): qHTS; recombinant rTrxR1, NADPH fluorescence consumption, selenite substrate; Potency, µM (top dose mostly 114 µM), without a hit: at the top dose activity change, negative = inhibition, most hits filed as inhibitors; 390,000 compounds, 1% hits; AID 588453, 2011; also: potency is read from the fitted curve at half-maximal effect; nearly all actives have a fitted effect of over 65% in size
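Rat TrxR1 (90 nM in the dispensed reagent) was pre-reduced with 400 uM NADPH for 5 min at room temperature, then incubated with compound for 15 min. After 400 uM selenite was added, NADPH fluorescence (Ex 340/Em 450 nm) was followed for 8 min.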
Gal4-VP16 FLuc: VP16 counterscreen qHTS for inhibitors of ROR gamma transcriptional activity | AID 2546, 2010 | 310,000 compounds, 3.5% hits | Potency, µM (highest dose often 53.6 µM), without a hit: at the highest dose activity, negative = inhibition, most hits filed as inhibitors | Drosophila S2 Gal4-VP16 UAS-luciferase, luminescence, 20 h;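 also: Gal4-VP16 expression switched on by copper sulfate through the metallothionein promoter; potency is read from the fitted curve at half-maximal effect; nearly all actives have a fitted effect of over 50% in size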
TrxR1 substrate: qHTS Assay for Substrates of Mammalian Selenoprotein Thioredoxin Reductase 1 (TrxR1): qHTS; AID 588456, 2011; 390,000 compounds, 0.01% hits; purified TrxR1 substrate turnover, NADPH consumption readout; Potency, µM (titrated, usually from 114 µM), without a hit: at the highest dose activity change, negative = substrate turnover; also: potency is read from the fitted curve at half-maximal effect; nearly all actives have a fitted effect of over 50% in size
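Rat TrxR1, dispensed at 90 nM, was prereduced with 400 uM NADPH (final) for 5 min at ~22 deg C, then incubated with compound 15 min before 400 uM selenite. A first-read NADPH fluorescence drop versus no-compound background flagged substrates.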
* = called active by the depositor; ? = inconclusive; / = no result shown; [ ] = remark or other dose. Unless noted, calls follow the shape of the dose curve; as a rule, active = well fitted curve in the direction sought with a large enough effect; inconclusive = small, poorly fitted or top-dose-only effect, or another doubt; inactive = no such curve, though single readings can be large; an effect the other way counts as inactive or inconclusive. % is scaled to controls: 0 for no effect and ±100 for the full control effect.

SMILES	GALK inhibitor	RORg inh	FBPA coupling cs	rTrxR1 inhibitor	Gal4-VP16 FLuc	TrxR1 substrate
c1ccc(-c2nc3nonc3nc2-c2ccccc2)cc1	9%	11µM*	-37*	1%	?	-1%
O=C(NCCOc1ccccc1)C1CCC(=O)N(Cc2ccc(Cl)cc2)C1 (configuration not stated)	-2%	3%	/	9%	22%	-3%
COCCNC(=O)Cn1c(=O)n(CCCC(=O)NCc2ccc3c(c2)OCO3)c(=O)c2sccc21	1%	-44%	-1	-9%	11%	-6%[57.1 µM]
CNc1nc(-c2ccccc2)nc(-c2ccccc2)c1C#N	1%	-14%	7	19%[57.1 µM]	16%	-24%[57.1 µM]
CCOc1ccc(C(c2c(O)cc(C)n(CCOC)c2=O)N2CCN(c3ccccc3)CC2)cc1 (configuration not stated)	/	/	/	11µM*	/	8%[57.1 µM]
Cc1cc2nc(CSc3ccccc3)cc(=O)n2[nH]1	6%	0%	-31*	21%[57.1 µM]	-12%	-4%
Cc1csc(NC(=O)c2cccn2C)n1	4%	-15%	/	10%	-19%	1%
O=C(CCCOc1ccc(Cl)cc1Cl)N/N=C/c1cccc([N+](=O)[O-])c1	-2%	19%	-39*	6%	-12%	-2%
Cc1ccc(N=Cc2ccc[nH]2)c(O)c1	2%	-18%[0.365 µM]	-34*	?	/	9%
COC(=O)c1ccc(C(=O)OC)c(NC(=S)N2CCC(C(N)=O)CC2)c1	0%	9%	4	-1%	-1%[10 µM]	2%
CCCSc1ncc(Cl)c(C(=O)Nc2ccc(CC)cc2)n1	/	/	/	18%	/	0%
Cc1cc(NS(=O)(=O)c2ccc(NC(=O)COc3ccc(Br)cc3)cc2)nc(C)n1	-3%	0%	6	6%	-9%	-10%
Cc1c(CC(=O)N2CCN(C(=O)C3COc4ccccc4O3)CC2)c(=O)oc2cc(O)c(Cl)cc12 (configuration not stated)	8%	-11%	0	32µM*	-7%	939%
CCOc1ccc(N2C(=O)C3CCCN3C2=S)cc1 (configuration not stated)	/	/	/	23%	/	-4%
CC(C)Cn1c(/C=N/Nc2nc3ccccc3[nH]2)nc2ccccc21	1%	1.8µM*	0	9%	1.1µM*	-2%
CC(C)(Cc1ccc(O)cc1)NC(=O)CC(=O)N=Nc1c(O)[nH]c2cc(Br)ccc12	-1%	14%	3	7%	-3%	-11%
OCCN1CCN(Cc2cc(Cl)c3cccnc3c2O)CC1	3%	5.6µM*	-23	-2%	10µM*	-1%
O=C(CNC(=O)c1cccc(Br)c1)N/N=C/c1cc(Br)cc(Br)c1O	-2%	2.5µM*	6	?	13µM*	1%
CC1CC(C)(C)NC(=S)N1CCCC(=O)Nc1ccc(Cl)cc1 (configuration not stated)	10%	4µM*	-1	6%[57.1 µM]	?	8%[57.1 µM]
CCCOC(=O)c1ccc(Oc2c(-c3ccc(O)cc3O)n[nH]c2C)cc1	0%	?	3	20%	-20%	0%
CCC(=O)c1ccc(OCc2ccc(C(=O)c3ccccc3)cc2)cc1	1%	?	0	6%[57.1 µM]	7.1µM*	-6%[57.1 µM]
COc1ccc(-c2csc(N3CCN(c4cc(C)nc5ccccc45)CC3)n2)cc1OC	-1%	-41%	0	9%	-5%[10 µM]	6%[57.1 µM]
O=C(NCc1cccnc1)/C(=C/c1ccc(-c2ccc(Cl)cc2)o1)S(=O)(=O)c1ccccc1	-5%	?	0	5µM*	20µM*	-2%
O=C(COc1ccccc1F)NNC(=O)c1ccc(F)c(S(=O)(=O)N2CCOCC2)c1	/	/	/	10%[57.1 µM]	/	10%[57.1 µM]
COc1cc(CN2CCCC(C(=O)c3ccc4c5c(cccc35)CC4)C2)cc(OC)c1O (configuration not stated)	12%	?	-39*	-12%	?	10%
SMILES	GALK inhibitor	RORg inh	FBPA coupling cs	rTrxR1 inhibitor	Gal4-VP16 FLuc	TrxR1 substrate
S=C(NCCc1ccccc1)Nc1ccccn1	2%	1.1µM*	2	-14%	3.2µM*	-4%
O=C(/C=C/c1ccc([N+](=O)[O-])cc1)NNC(=O)C1CC1	0%	28%	2	10%[57.1 µM]	-1%	5%[57.1 µM]
Oc1ccccc1/C=N/NC(=S)NC1CC2CCC1C2 (configuration not stated)	/	6.3µM*	0	4%[57.1 µM]	10µM*	-3%
Cc1ccccc1NC(=S)N/N=C/C(C)c1ccccc1 (configuration not stated)	-1%	1.8µM*	0	-22%	8.9µM*	-6%[57.1 µM]
O=C(CSc1nc2scc(-c3ccco3)c2c(=O)n1-c1ccccc1)NCC1CCCO1 (configuration not stated)	-2%	-3%	3	45µM*	6%	-5%
Cc1ccsc1/C=N/NC(=O)c1ccccn1	1%	-7%[10 µM]	3	-15%	?	-10%
N#C/C(=N\O)c1nc2ccccc2[nH]1	/	-22%	1	-18%	0%	-15%
CCNc1nc(SC(C)C(=O)Nc2ccccc2)nc(N2CCOCC2)n1 (configuration not stated)	-1%	5%	4	10%	8%	4%
COc1ccc(CNC(=O)CSc2ccsc2[N+](=O)[O-])cc1	8%	?	1	?	?	1%
CC(N=Cc1cc([N+](=O)[O-])ccc1O)c1ccccc1 (configuration not stated)	-1%	?	8	3%	?	-6%
Cc1c(Cl)cccc1NC(=O)c1oc2ccc(S(=O)(=O)N3CCCCCC3)cc2c1C	/	/	/	9%[57.1 µM]	/	-6%[57.1 µM]
S=C(Nc1ccc(Br)cc1)NC1CCCC1	0%	6.3µM*	3	-5%	10µM*	-2%
CCNc1nc(NCC)n2c(SCC(=O)NCC3CCCCC3)nnc2n1	-1%	?	4	16%[57.1 µM]	1%	6%[57.1 µM]
O=C(NCCn1cc(SCc2ccccc2)c2ccccc21)c1c(F)cccc1F	/	?	-12	20%[57.1 µM]	-9%	3%[57.1 µM]
CCc1ccc(Nc2n[n+](-c3ccccc3)c(-c3ccc(N(CC)CC)cc3)s2)cc1	/	?	0	-23%	13µM*	-11%

Source: PubChem (National Center for Advancing Translational Sciences (NCATS))
